Records with an inconclusive call do not appear. The source made the active and inactive calls. Calls come from the whole dose curve; as a rule, active = well fitted inhibition curve with a large enough effect; inconclusive = small, poorly fitted or top-dose-only effect; inactive = flat fitted curve, though single readings scatter.
experiment: P-glycoprotein substrates identified in KB-8-5-11 adenocarcinoma cell line, qHTS therapeutic library screen (AID 1346987); conditions: KB-8-5-11 (P-gp overexpressing) viability, CellTiter-Glo, 72 h; series mostly up to 44.5 µM; activity change, negative = cytotoxicity: at the top concentration; note: nearly all actives have a fitted effect of over 65% in size
Method in brief: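 Steps: plate 500 KB-8-5-11 cells/well in DMEM + 10% FCS (colchicine removed); pin compounds in dose-response; incubate 72 h, 37 degree C, 5% CO2; add CellTiter-Glo, 5 min; read luminescence.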
% is set by controls: 0 for no effect and ±100 for the full control effect.

SMILES | activity change, negative = cytotoxicity | outcome
NC1Nc2ccccc2C1(N)CC1NC(=O)C(Cc2ccccc2)NC(=O)C(Cc2ccccc2)NC1=O (centres undefined) | 5.46% [at 17.3 µM] (inactive) | 
O=C(O)Cc1cn([C@@H]2O[C@H](CO)[C@@H](O)[C@H](O)[C@H]2O[C@@H]2O[C@H](CO)[C@@H](O)[C@H](O)[C@H]2O)c2ccccc12 |  | inactive [at 17.3 µM]
CC1(C)CC[C@]2(C(=O)O)CC[C@]3(C)C(=CCC4[C@@]5(C)C[C@H](O)[C@H](O[C@@H]6O[C@H](CO)[C@@H](O)[C@H](O)[C@H]6O)[C@@](C)(CO)C5[C@H](O)C[C@]43C)[C@@H]2C1 (some centres undefined) | 4.61% [at 17.3 µM] (inactive) | 
COC(=O)C1=CO[C@@H](O[C@@H]2O[C@H](CO)[C@@H](O)[C@H](O)[C@H]2O)[C@@H]2C(C)CC(=O)[C@]12O (some centres undefined) | 2.76% [at 17.3 µM] (inactive) | 
CC(CC12CCCN1C(=O)C1CCCN1C2=O)OC(N)=O (centres undefined) |  | inactive
COC1CC(O[C@H]2CC[C@@]3(C)C(=CC[C@]4(O)C3[C@H](O)[C@@H](O)[C@]3(C)[C@@H]([C@H](C)O)CC[C@@]34O)C2)OC(C)C1OC1CC(OC)C(OC2CC(OC)C(OC3OC(C)C(OC4OC(CO)C(O)C(O)C4O)C(OC)C3O)C(C)O2)C(C)O1 (some centres undefined) | 0.732% [at 9.29 µM] (inactive) | 
C=C1CCC(OC(C)=O)C2(C)CC3OC(=O)C(C)=C3CC12 (centres undefined) | -4.92% (inactive) | 
NC(=O)C(O[C@@H]1O[C@H](CO[C@@H]2O[C@H](CO)[C@@H](O)[C@H](O)[C@H]2O)[C@@H](O)[C@H](O)[C@H]1O)c1ccccc1 (some centres undefined) | 4.32% [at 17.3 µM] (inactive) | 
C=C(C(=O)O)[C@@H]1CC[C@@]2(C)CC[C@@H](O)C(=C)C2C1 (some centres undefined) | 5.19% (inactive) | 
COC(=O)C[C@H]1C(C)(C)[C@H](OC(=O)C(C)C)C2CC3=C4CC(=O)O[C@@H](c5ccoc5)[C@]4(C)CCC3[C@@]1(C)C2=O (some centres undefined) | -4.02% [at 17.3 µM] (inactive) | 
c1ccc2c(Nc3nnc(-c4ccncc4)s3)cccc2c1 | -12.4% (inactive) | 
COc1ccc(CC(=O)NCc2ccccc2-c2ccccc2C(=O)NCCc2cccnc2)cc1 | -14.2% (inactive) | 
CC1=C2C[C@@]3(C)C(CCC[C@@H]3C)C(O)C2(O)OC1=O (some centres undefined) | -12.2% (inactive) | 
CC1(C)CC[C@]2(C(=O)O[C@@H]3O[C@H](CO)[C@@H](O)[C@H](O)[C@H]3O)CC[C@]3(C)C(=CCC4[C@@]5(C)CC[C@H](O[C@H]6O[C@H](CO)[C@@H](O)[C@H](O[C@@H]7O[C@H](CO)[C@@H](O)[C@H](O)[C@H]7O)[C@H]6O)C(C)(C)C5CC[C@]43C)[C@@H]2C1 (some centres undefined) | 4.26% [at 9.29 µM] (inactive) | 
C=C1C(OC(C)=O)C(=O)C2C(C)(C)C(O)CCC2(C)C1CC(OC(C)=O)/C(C)=C/COC(C)=O (centres undefined) | -4.36% [at 17.3 µM] (inactive) | 
CC(=O)NC1CC(=O)C23C(=O)NC(Cc4c[nH]c5ccccc45)C2C(C)=C(C)C(O)C3/C=C/CC(C)/C=C(/C)C(O)C1O (centres undefined) | 2.46% [at 17.3 µM] (inactive) | 
COC(=O)C1=C[C@@H](O)[C@@H](O)[C@H](O[C@@H]2O[C@H](CO)[C@@H](O)[C@H](O)[C@H]2OC(=O)/C=C/c2ccccc2)C1 | 2.09% [at 17.3 µM] (inactive) | 
COC(=O)C(Cc1ccccc1)NC(=O)c1ccccc1 (centres undefined) |  | inactive
Fc1ccccc1-c1nc2ccn(Cc3ccc(-c4ccc(C(F)(F)F)cc4C(F)(F)F)nn3)cc-2n1 | 4.25% (inactive) | 
C[C@@H]1O[C@@H](OC(=O)Cc2ccccc2)[C@H](O)[C@H](O)[C@H]1O | 5.01% (inactive) | 

SMILES | activity change, negative = cytotoxicity | outcome
C=C1C(OC(C)=O)[C@@]23CCC4[C@](C)(C(=O)O)CCC[C@@]4(C)[C@]2(O)CC[C@H]1C3 (some centres undefined) | -2.24% (inactive) | 
COC(=O)C1=COC(O[C@@H]2O[C@H](CO)[C@@H](O)[C@H](O)[C@H]2O)C2C(C)C(=O)CC12 (some centres undefined) |  | inactive
CC1=C2CC(=O)C(C)CC/C=C(\C)CC2OC1=O (centres undefined) |  | inactive
C[C@H]1[C@@H](O)[C@H](O)C2[C@]3(C)C([C@@H](O)[C@H]4OC(=O)[C@@H]1[C@@]24C)[C@](C)(O)C=C[C@H]3O[C@@H]1O[C@H](CO)[C@@H](O)[C@H](O)[C@H]1O (some centres undefined) | 9.72% [at 17.3 µM] (inactive) | 
CC(=O)O[C@@H]1C[C@@H](C)[C@](O)(CCC2=CC(=O)OC2)[C@@]2(C)CCCC(C)(C)C12 (some centres undefined) | 4.09% (inactive) | 
COc1c2c(c(C)c3c1C(=O)OC3)OC1(C)CC(O)C34OC(OC)(CC(O)C3(C)C1C2)OC4(C)C (centres undefined) |  | inactive [at 17.3 µM]
C[C@@H]1O[C@@H](O[C@H]2[C@H](OC(=O)[C@]34CCC(C)(C)C[C@H]3C3=CCC5[C@@]6(C)CC[C@H](O[C@@H]7O[C@H](CO[C@@H]8OC[C@H](O)[C@H](O)[C@H]8O[C@@H]8OC[C@@H](O)[C@H](O)[C@H]8O)[C@@H](O)[C@H](O)[C@H]7O)C(C)(C)C6CC[C@@]5(C)[C@]3(C)C[C@H]4O)O[C@H](CO)[C@@H](O)[C@@H]2O)[C@H](O[C@@H]2O[C@H](CO)[C@@H](O)[C@H](O)[C@H]2O)[C@H](O)[C@H]1O[C@@H]1OC[C@@H](O)[C@H](O[C@@H]2OC[C@@H](O)[C@H](O)[C@H]2O)[C@H]1O (some centres undefined) | 9.58% [at 5.11 µM] (inactive) | 
Cc1onc(-c2ccccc2Cl)c1C(=O)N(C)c1ccc(Cl)cc1 | -5.46% (inactive) | 
Nc1c(-c2ccccc2)nc(Cl)c2c(O)n[nH]c(=O)c12 |  | inactive
C[C@@H]1C[C@@H](O)[C@@]23CO[C@]2(CO)CCC[C@@H]3[C@@]12C[C@@H](c1ccoc1)OC2=O |  | inactive
Cc1ncc(NC(=O)c2ccc(CN3CCN(C)CC3)c(C(F)(F)F)c2)cc1Nc1nccc(-c2cccnc2)n1 |  | inactive
CC[C@H]1OC(=O)[C@H](C)[C@@H](O[C@H]2C[C@@](C)(OC)[C@@H](O)[C@H](C)O2)C(C)[C@@H](O[C@@H]2O[C@H](C)C[C@H](N(C)C)[C@H]2O)[C@](C)(O)C[C@@H](C)CN(C)[C@H](C)[C@@H](O)[C@]1(C)O (some centres undefined) | 7.45% (inactive) | 
C[C@@H]1C(=O)O[C@H](C)[C@H]1C[C@@H](O)[C@](C)(O)[C@H]1CC[C@@]2(O)C3=CC(=O)[C@@H]4C[C@@H](O)[C@@H](O)C[C@]4(C)C3CC[C@]12C (some centres undefined) | -0.429% [at 17.3 µM] (inactive) | 
COC(=O)C(CC1(OC(=O)C(C)C)c2ccccc2N2C(=O)C(C)(C)N(O)C21)n1cnc2ccccc2c1=O (centres undefined) | -6.25% [at 17.3 µM] (inactive) | 
C[C@]1(O)CC[C@@H]2C(C(=O)O)=CO[C@@H](O[C@@H]3O[C@H](CO)[C@@H](O)[C@H](O)[C@H]3O)[C@@H]21 | 8.38% (inactive) | 
C/C=C1\[C@H](O[C@@H]2O[C@H](CO)[C@@H](O)[C@H](O)[C@H]2O)OC=C(C(=O)OCCc2ccc(O)cc2)[C@H]1CC(=O)OCCc1ccc(O)cc1 | -6.12% [at 17.3 µM] (inactive) | 
Cc1cn2cc(CC(=O)N3CCC4(CC3)CN(Cc3ccc(-n5nccn5)cc3Cl)C4)nc2s1 | -24.5% (inactive) | 
O=C(Nc1ccc(N2CCC(C(=O)N3CCOCC3)CC2)cc1)c1cnc(Oc2ccccc2)nc1 |  | inactive
COC(=O)[C@@H](NC(=O)[C@H](CC(C)C)NC(=O)N(Cc1ccccc1)C[C@@H](O)[C@H](Cc1ccccc1)NC(=O)OC(C)(C)C)C(C)C | -2.72% [at 9.29 µM] (inactive) | 

— PubChem BioAssay (NCATS)
